# Experimental data: the supplement of paper PMC8728848
# Only a selection was taken, and the strongest signals are over-represented in it overall.
# B1: PX9961C-bth-497-22-497 (Bacteroides thetaiotaomicron) (protein)
# chain: DWLDLNTTSSVETGQAIVTLDDAQIALNGIYRLASGHSYYGDNYWYYGDCRAADVQARITKGDGKRVSPYYEYNVLASDNLNIVLPWNTVYKVIRQTNNLIQKIESGSIQSSDTKELNRIKSEALVMRGLSLFNLTRLFGMPYTNDKGASLGVPIETSPSDPTHKPSRSTVAQCYEQVVSDMSNALSGLRQETSNGYINYWAAQALLSRVYLNMGEYQKAYDAATDVIKNNGGRYQLYSYEEYPNVWGQDFQSESLFELYITLSEPSGGTGGEGAPMVYANEATVDWNNLILSEDFLNLLNEDPKDVRHCLTKESVIENNTGLPAAAMHEKVYLAKFPGKTGDDPKTNNICIIRLSEVYLNAAEAGLKKGTDIEEAQGYLNDIISRRTTDTSQQVSTETFTLDRILKERRKELVGEGEVFYDYLRNGLAIERKGSWHLETLKASNAQKIEATDLRIALPIPQSEIDANPNIQQNPR
# Experiments:
# Experiment in all cases: glycan array binding signal (z-score within array); higher = stronger binding
# Conditions in all cases: glycan notation: IUPAC condensed, linker removed
# [1] = biological target: GalNAc(b1-4)GlcNAc(b1-2)Man(a1-3)[GalNAc(b1-4)GlcNAc(b1-2)Man(a1-6)]Man(b1-4)GlcNAc(b1-4)GlcNAc
# Outline: (§1)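 Negative Z-scores can be read as non-binding. The Z-score is calculated within each array and then averaged across arrays of one protein sequence at different concentrations or buffers and across linkers. Arrays, 3228 in all, were curated from the Consortium for Functional Glycomics database and kept only where the protein sequence was available.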
# [2] = biological target: GlcA(b1-3)GlcNAc
# Outline: as §1
# [3] = biological target: GlcNAc(a1-4)Gal(b1-4)GalNAc
# Outline: as §1
# [4] = biological target: GlcNAc(a1-4)Gal(b1-4)GlcNAc(b1-3)Gal(b1-4)GlcNAc(b1-3)Gal(b1-4)GlcNAc
# Outline: as §1
# [5] = biological target: GlcNAc(b1-3)Gal(b1-4)GlcNAc(b1-3)Gal(b1-4)GlcNAc(b1-2)Man(a1-3)[GlcNAc(b1-3)Gal(b1-4)GlcNAc(b1-3)Gal(b1-4)GlcNAc(b1-2)Man(a1-6)]Man(b1-4)GlcNAc(b1-4)GlcNAc
# Outline: as §1
# [6] = biological target: GlcNAc(b1-3)Gal(b1-4)GlcNAc(b1-3)Gal(b1-4)GlcNAc(b1-3)Gal(b1-4)GlcNAc(b1-2)Man(a1-3)[GlcNAc(b1-3)Gal(b1-4)GlcNAc(b1-3)Gal(b1-4)GlcNAc(b1-3)Gal(b1-4)GlcNAc(b1-2)Man(a1-6)]Man(b1-4)GlcNAc(b1-4)GlcNAc
# Outline: as §1
# [7] = biological target: GlcNAc(b1-3)Gal(b1-4)GlcNAc(b1-3)Gal(b1-4)GlcNAc(b1-3)Gal(b1-4)GlcNAc(b1-3)Gal(b1-4)GlcNAc(b1-2)Man(a1-3)[GlcNAc(b1-3)Gal(b1-4)GlcNAc(b1-3)Gal(b1-4)GlcNAc(b1-3)Gal(b1-4)GlcNAc(b1-3)Gal(b1-4)GlcNAc(b1-2)Man(a1-6)]Man(b1-4)GlcNAc(b1-4)[Fuc(a1-6)]GlcNAc
# Outline: as §1
# [8] = biological target: GlcNAc(b1-3)Gal(b1-4)GlcNAc(b1-3)Gal(b1-4)GlcNAc(b1-3)Gal(b1-4)GlcNAc(b1-3)Gal(b1-4)GlcNAc(b1-2)[GlcNAc(b1-3)Gal(b1-4)GlcNAc(b1-3)Gal(b1-4)GlcNAc(b1-3)Gal(b1-4)GlcNAc(b1-3)Gal(b1-4)GlcNAc(b1-6)]Man(a1-6)[GlcNAc(b1-3)Gal(b1-4)GlcNAc(b1-3)Gal(b1-4)GlcNAc(b1-3)Gal(b1-4)GlcNAc(b1-3)Gal(b1-4)GlcNAc(b1-2)Man(a1-3)]Man(b1-4)GlcNAc(b1-4)[Fuc(a1-6)]GlcNAc
# Outline: as §1
# [9] = biological target: GlcNAc(b1-3)Gal(b1-4)GlcNAc(b1-6)[Gal(b1-3)]GalNAc
# Outline: as §1
# [10] = biological target: GlcNAc(b1-4)GlcNAc
# Outline: as §1
# [11] = biological target: GlcNAc(b1-4)GlcNAc(b1-4)GlcNAc(b1-4)GlcNAc(b1-4)GlcNAc
# Outline: as §1
# [12] = biological target: Kdn(a2-6)Gal(b1-4)GlcNAc
# Outline: as §1
# [13] = biological target: Man(a1-6)Man
# Outline: as §1
# [14] = biological target: Neu5Ac(a2-3)Gal(b1-3)GlcNAc(b1-3)Gal(b1-4)GlcNAc
# Outline: as §1
# [15] = biological target: Neu5Ac(a2-3)Gal(b1-3)[Fuc(a1-4)]GlcNAc(b1-3)Gal(b1-3)[Fuc(a1-4)]GlcNAc
# Outline: as §1
# [16] = biological target: Neu5Ac(a2-3)Gal(b1-3)[GlcNAc(b1-6)]GalNAc
# Outline: as §1
# [17] = biological target: Neu5Ac(a2-3)Gal(b1-4)GlcNAc(b1-2)Man(a1-3)[GlcNAc(b1-4)][Neu5Ac(a2-3)Gal(b1-4)GlcNAc(b1-2)Man(a1-6)]Man(b1-4)GlcNAc(b1-4)GlcNAc
# Outline: as §1
# [18] = biological target: Neu5Ac(a2-3)[GalNAc(b1-4)]Gal(b1-4)GlcNAc
# Outline: as §1
# [19] = biological target: Neu5Ac(a2-6)Gal
# Outline: as §1
# [20] = biological target: Neu5Ac(a2-6)Gal(b1-4)GlcNAc(b1-2)Man
# Outline: as §1
# [21] = biological target: Neu5Ac(a2-6)Gal(b1-4)GlcNAc(b1-3)Gal(b1-4)GlcNAc(b1-3)Gal(b1-4)GlcNAc
# Outline: as §1
# [22] = biological target: Neu5Ac(a2-6)Gal(b1-4)GlcNAc(b1-3)Gal(b1-4)GlcNAc(b1-3)Gal(b1-4)GlcNAc(b1-2)Man(a1-3)[Neu5Ac(a2-6)Gal(b1-4)GlcNAc(b1-3)Gal(b1-4)GlcNAc(b1-3)Gal(b1-4)GlcNAc(b1-2)Man(a1-6)]GalNAc
# Outline: as §1
# [23] = biological target: Neu5Ac(a2-8)Neu5Ac(a2-3)Gal(b1-4)GlcNAc
# Outline: as §1
# [24] = biological target: Neu5Ac(a2-8)Neu5Ac(a2-3)[GalNAc(b1-4)]Gal(b1-4)Glc
# Outline: as §1
# [25] = biological target: Neu5Ac(a2-8)Neu5Ac(a2-8)Neu5Ac(a2-3)[Gal(b1-3)GalNAc(b1-4)]Gal(b1-4)Glc
# Outline: as §1
# [26] = biological target: Neu5Ac(a2-8)Neu5Gc(a2-3)Gal(b1-4)GlcNAc
# Outline: as §1
# [27] = biological target: Neu5Ac(b2-6)GalNAc
# Outline: as §1
# [28] = biological target: Neu5Gc(a2-3)Gal(b1-3)GlcNAc
# Outline: as §1
# [29] = biological target: Neu5Gc(a2-8)Neu5Gc(a2-3)Gal(b1-4)GlcNAc(b1-3)Gal(b1-4)GlcNAc
# Outline: as §1
binder,measurement,setting,value
B1,glycan array binding signal (z-score),[1],1.18
same,glycan array binding signal (z-score),[2],0.671
same,glycan array binding signal (z-score),[3],-0.269
same,glycan array binding signal (z-score),[4],0.15
same,glycan array binding signal (z-score),[5],1.6
same,glycan array binding signal (z-score),[6],0.098
same,glycan array binding signal (z-score),[7],2.24
same,glycan array binding signal (z-score),[8],-0.034
same,glycan array binding signal (z-score),[9],1.56
same,glycan array binding signal (z-score),[10],-0.2
same,glycan array binding signal (z-score),[11],-0.492
same,glycan array binding signal (z-score),[12],-0.057
same,glycan array binding signal (z-score),[13],-0.481
same,glycan array binding signal (z-score),[14],0.993
same,glycan array binding signal (z-score),[15],2.16
same,glycan array binding signal (z-score),[16],-0.029
same,glycan array binding signal (z-score),[17],-0.279
same,glycan array binding signal (z-score),[18],-0.469
same,glycan array binding signal (z-score),[19],0.311
same,glycan array binding signal (z-score),[20],-0.411
same,glycan array binding signal (z-score),[21],-0.506
same,glycan array binding signal (z-score),[22],0.689
same,glycan array binding signal (z-score),[23],-0.198
same,glycan array binding signal (z-score),[24],-0.361
same,glycan array binding signal (z-score),[25],-0.241
same,glycan array binding signal (z-score),[26],13.7
same,glycan array binding signal (z-score),[27],-0.424
same,glycan array binding signal (z-score),[28],-0.496
same,glycan array binding signal (z-score),[29],0.531
